In PubChem BioAssay (EPA / NIEHS):
Records with an inconclusive call do not appear. Active and inactive are the calls of the source. Rule for the calls: active = hit-call score of the fitted dose curve at least 0.9, where 1 is the maximum; inconclusive = response in the unintended direction; inactive = score below 0.9.

Assay: ATG_Hpa5_TRANS: Attagene TRANS-FACTORIAL HepG2 Assay for human GAL4-Hpa5 Hepatocyte Transcription Factor Basal Promoter (AID 2282975);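 note: hits are increases in reporter mRNA over DMSO baseline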
Conditions: HepG2 Attagene GAL4-Hpa5 transcription reporter
Outline: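 Basal-promoter GAL4 background control within the HepG2 trans-factorial panel of transiently transfected reporter units. Reporter mRNA is measured 24 h after dosing by RT-PCR and capillary electrophoresis, fitted for gain of signal versus DMSO.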

Which outcome does the source give for `COC(=O)c1cccc(C)c1S(=O)(=O)NC(=O)Nc1nc(OCC(F)(F)F)nc(N(C)C)n1` here?
Its outcome is “inactive”.

Which outcome does the source give for `c1ccc(Nc2ccccc2)cc1` here?
Its outcome is “inactive”.

Which outcome does the source give for `CCCCOC(=O)[C@@H](C)Oc1ccc(Oc2ccc(C(F)(F)F)cn2)cc1` here?
Its outcome is “inactive”.

For `CCOC(=O)NCCOc1ccc(Oc2ccccc2)cc1`, which outcome is on record?
Its outcome is “inactive”.

With `CCCN(CCC)c1c([N+](=O)[O-])cc(C(F)(F)F)c(N)c1[N+](=O)[O-]` as the compound, how does the outcome read?
Its outcome is “inactive”.

With `N#CSCSc1nc2ccccc2s1` as the compound, how does the outcome read?
Its outcome is “inactive”.

Which outcome does the source give for `CCN(Cc1c(F)cccc1Cl)c1c([N+](=O)[O-])cc(C(F)(F)F)cc1[N+](=O)[O-]` here?
The outcome was “inactive”.

For `CCCN(CCC)C(=O)SCC`, which outcome is on record?
The outcome was “inactive”.

With `S=C(S)NCCNC(=S)S.[Mn+2].[S-]C([S-])=NCCN=C([S-])[S-].[Zn+2]` as the compound, how does the outcome read?
Its outcome is “inactive”.

Which outcome does the source give for `OB(O)O` here?
The outcome was “inactive”.

For `CCCCOC(=O)C(C)Oc1ccc(Oc2ccc(C(F)(F)F)cn2)cc1` (stereo not drawn), which outcome is on record?
Its outcome is “inactive”.

For `CCCOC(=O)c1ccc(C(=O)OCCC)nc1`, which outcome is on record?
The outcome was “inactive”.

With `CCSC(=O)N(CC(C)C)CC(C)C` as the compound, how does the outcome read?
The outcome was “inactive”.
